CCHF vOTU inh: CCHFV vOTU protease inhibition; Pep-AMC fluorescence; inhibition, % at 11.5 µM; 370,000 compounds, 0.55% hits; AID 651958; in the data active = inhibition above about 30%
Mtb hypoxia inh: inhibitors of hypoxia-regulated fluorescent reporter in Mycobacterium tuberculosis; M. tuberculosis hypoxia-regulated fluorescent reporter, fluorescence; fluorescence inhibition, % (no concentration beside the values); 300,000 compounds, 0.1% hits; in the data active = fluorescence inhibition mostly above about 23%, no sharp cut-off; inactive = mostly below about 17%
RN4220 kill: S. aureus RN4220 growth inhibition; OD600, 16 h; inhibition, % (no concentration beside the values); 330,000 compounds, 0.33% hits; AID 1259311; in the data active = inhibition above about 85%
PriA SSB inh: inhibitors of Klebsiella pneumoniae PriA binding to SSB C-terminal tail | inhibition, % at 33 µM | AlphaScreen SSBct-PriA binding, biotinylated peptide | 430,000 compounds, 0.6% hits; in the data active = inhibition mostly above about 37%, no sharp cut-off; inactive = mostly below about 20%
ugtP null kill: growth inhibition of S. aureus ugtP deletion strain | S. aureus RN4220 ugtP deletion, OD600 growth, 16 h | growth inhibition, % (concentration not given with the values) | 330,000 compounds, 0.54% hits | AID 1259309; in the data active = growth inhibition above about 68%
A number is an active result; 0 = inactive; - = no result given. Only some compounds are listed: those with a hit (about 1.4% of all), similar ones and a draw of the others.

SMILES | CCHF vOTU inh | Mtb hypoxia inh | RN4220 kill | PriA SSB inh | ugtP null kill
CCOC(=O)C(C)=NNc1nc(-c2ccc(NC(C)=O)cc2)cs1 | - | 0 | 0 | 0 | 0
O=C(NCCCn1ccnc1)C(=O)NCc1ccc(Cl)cc1 | 0 | - | 0 | 0 | 0
N#Cc1nc(COc2ccccc2)oc1N1CCN(Cc2ccccc2)CC1 | 0 | 0 | 0 | 0 | 0
O=c1[nH]c(=O)n(C2CC(O)C(CO)O2)cc1F (centres undefined) | - | 0 | 98.8 | - | 99.2
Cc1c(-n2c(-c3ccccc3)csc2=NC(=O)c2ccccc2)c(=O)n(-c2ccccc2)n1C | - | - | - | 44.0 | -
CN(Cc1ccccc1)c1oc(COc2ccc(F)cc2)nc1C#N | - | - | - | 63.6 | -
COc1cccc2cc(C(C)=NNc3nc(-c4cc(C)ccc4C)cs3)c(=O)oc12 | - | 0 | 0 | 0 | 0
Cc1ccc2[nH]c3c(N4CCN(Cc5ccccc5)CC4)ncnc3c2c1 | 0 | 0 | 0 | 0 | 0
CC(C)CN(C1CCS(=O)(=O)C1)S(=O)(=O)c1ccc(Cl)c([N+](=O)[O-])c1 (centres undefined) | - | - | - | 41 | -
CCCCCn1c(NS(=O)(=O)c2ccc(F)cc2)c(C(=O)OCC)c2nc3ccccc3nc21 | - | - | - | 54.8 | -
CCOC(=O)c1c(C)oc2c1c1c(c3ccccc32)OCN(Cc2cccnc2)C1 | - | - | 0 | 0 | 0
Cc1ccc(-c2cc(-c3nnc(SCC(=O)Nc4ccc(OCc5ccccc5)cc4)n3N)[nH]n2)cc1 | 0 | - | - | - | -
CCOC(=O)c1ccc(NC(=O)Cn2ncc(Cl)c(Cl)c2=O)cc1 | 0 | 36 | 0 | 0 | 0
CN(C)S(=O)(=O)c1cccc(NC(=O)CSc2cccc3cccnc23)c1 | 0 | 0 | 0 | 65.1 | 0
COc1cc(=O)n(-c2ccccc2C)nc1C(=O)Nc1ccc(F)c(C(F)(F)F)c1 | - | - | - | 0 | -
O=[N+]([O-])c1ccccc1NCCOc1ccccc1 | 0 | 0 | 0 | 39 | 0
CCOC(=O)CC(C)(C)C(C)=NNc1ccc([N+](=O)[O-])cc1[N+](=O)[O-] | - | 0 | 0 | 44 | 0
CC(=O)c1cccc(NC(=O)CSc2cccc3cccnc23)c1 | - | - | - | 116.0 | -
COc1cccc2c1C(=O)c1c(O)c3c(c(O)c1C2=O)C[C@@](O)(C(=O)CO)C[C@@H]3O[C@H]1C[C@H](N)[C@@H](O)[C@H](C)O1 | - | - | - | 45.8 | -
O=C(CSc1cccc2cccnc12)c1ccc([N+](=O)[O-])cc1 | - | - | - | 57.6 | -
CCOC(=O)c1ccc(N/C=C/C(=O)C(C)(C)C)cc1 | 0 | - | - | 0 | -
CCOC(=O)Cc1csc(NC(=O)CC(C)(C)C)n1 | 29.6 | 0 | 0 | 0 | 0
COc1cc(NCCCCCCCN)c2ncccc2c1 | - | 0 | 0 | 0 | 0
CCNC(=S)NNC(=O)c1cc(-c2ccccc2C)nc2ccccc12 | - | 0 | 0 | 0 | 0
Oc1ccc(F)c2cccnc12 | 0 | 0 | 0 | 81 | 0
SMILES | CCHF vOTU inh | Mtb hypoxia inh | RN4220 kill | PriA SSB inh | ugtP null kill
FC(F)(F)c1cnc(NNC(=S)Nc2ccc(Cl)cc2)c(Cl)c1 | 0 | 0 | 92.4 | 0 | 0
CCCCCCCSc1nsc(N)n1 | 0 | 0 | 0 | 0 | 89
COc1ccc(SCCC(=O)Nc2ccc3sccc3c2)cc1 | - | - | - | 43.0 | -
COc1ccc(C2=CC(=O)CC(c3ccc(F)cc3)C2)c(OC)c1 (centres undefined) | - | 0 | 0 | - | 0
Fc1c(Cl)ccc2cccnc12 | - | - | - | 0 | -
Cc1cc2ncc(CCCNC(=O)CNS(=O)(=O)c3cccc(Cl)c3)cn2n1 | - | - | - | 0 | -
O=C(CC(Sc1n[nH]c(-c2ccccc2)n1)c1cccc([N+](=O)[O-])c1)NCc1ccccc1 (centres undefined) | - | - | - | 0 | -
NC(=NOC(=O)c1cccc(Br)c1)c1ccc(Br)cc1 | - | 0 | 0 | 0 | 0
CCc1nnc(NC(=O)c2ccc(Cl)nc2)s1 | 0 | 0 | 0 | 0 | 0
O=[N+]([O-])c1ccccc1/C=C/C=Nn1c(-c2ccccc2F)n[nH]c1=S | - | 0 | 0 | 0 | 0
CCCn1c(=O)c(C(=O)Nc2cccc(C)c2)c(O)c2ccccc21 | 0 | 0 | 0 | 0 | 84.2
O=C(Cn1cnc2ccccc2c1=O)NC(c1cccnc1)C1CCOCC1 (centres undefined) | - | - | - | 0 | -
O=S(=O)(NCCc1nc2ccccc2[nH]1)c1ccc(Cl)cc1 | - | - | - | 0 | -
CC(C)(C)c1nc(NC(=O)Nc2ccccc2)sc1Br | 0 | 0 | 96.8 | 0 | 92.3
Oc1ccc(CN2CCCCC2)c2cccnc12 | 0 | 0 | 0 | 99.0 | 0
Cc1ccccc1[C@@H]1CCN(C(=O)c2cccnc2C)CCS1 | - | - | - | 0 | -
Cc1nc2cc(C(F)(F)F)ccc2n1CCNc1nc(-c2ccc(F)cc2)cs1 | 0 | 0 | 0 | 0 | 0
Cc1cc(Nc2ccc(Cl)cc2)c2c([N+](=O)[O-])ccc(C)c2n1 | - | - | - | 0 | -
CC(C)Cn1c(=O)c(C(=O)Nc2ccncc2)c(O)c2ccccc21 | 0 | 42.1 | 0 | 0 | 0
O=[N+]([O-])c1nn(-c2ccc3c(c2)OCCO3)n(O)c1=NC1CCCCCC1 | 0 | 0 | 0 | 54.6 | 0
O=C(NCc1cc(-c2ccc(F)cc2F)on1)c1ccc(-n2cccc2)cc1 | - | - | - | 0 | -
Cc1c(/C=N/Nc2nc3ccccc3[nH]2)c2ccccc2n1C | 0 | - | - | 0 | -
COc1ccc(OC)c(Nc2nc(CC(=O)NCc3ccc(F)cc3)cs2)c1 | - | - | - | 18 | -
c1ccc(-c2nc3ccccc3[nH]2)nc1 | 0 | 0 | 0 | 0 | 0

High-throughput results from PubChem BioAssay.
